Laboratory results published in PubChem BioAssay (EPA / NIEHS).
Values joined by “and” are separate entries in the source; they are usually repeats but may differ in a detail not shown here. Identical values can stand only once. A structure can be active in one record and inactive in another. Active and inactive are the calls of the source. Rule for the calls: active = hit-call score of the fitted dose curve at least 0.9, where 1 is the maximum; inactive = score below 0.9.

How the values were obtained:
[1] = read-out: Transforming growth factor beta 1 (TGFb1), TGFB1 (gene 7040); experiment: BSK_BE3C_TGFb1: BioMAP Diversity Plus: BE3C Assay for Transforming growth factor beta 1 (TGFb1) Biomarker Activity (AID 2283036); settings: primary human bronchial epithelial cells; actives raise or lower the signal
Summary of the method: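 TGF-b1 measured via ELISA, 24 h after chemical dosing of human bronchial epithelial cells (BE3C). Overt cytotoxicity assessed in parallel by SRB (0.1%, TCA-fixed, 560 nm); analysis bidirectional relative to DMSO.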

[2] = read-out: Plasminogen activator inhibitor-1 (PAI1), SERPINE1 (gene 5054); experiment: BSK_BE3C_PAI1: BioMAP Diversity Plus: BE3C Assay for Plasminogen activator inhibitor-1 (PAI1) Biomarker Activity (AID 2283037); settings: primary human bronchial epithelial cells; actives raise or lower the signal
Summary of the method: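 In this multiplexed primary-cell system, bronchial epithelial cells receive test chemical and are sampled at 24 h. PAI-1 is read by ELISA, with DMSO serving as negative control for bidirectional fitting.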

[3] = read-out: urokinase plasminogen activator (uPA), PLAU (gene 5328); experiment: BSK_BE3C_uPA: BioMAP Diversity Plus: BE3C Assay for urokinase plasminogen activator (uPA) Biomarker Activity (AID 2283038); settings: primary human bronchial epithelial cells; actives raise or lower the signal
Summary of the method: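 Measured by ELISA: uPA from human primary bronchial epithelial cells 24 h after chemical treatment. Values derive from bidirectional curve fitting with DMSO serving as negative control. Total protein by SRB staining in parallel wells flagged overt cytotoxicity.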

[4] = read-out: Urokinase-type plasminogen activator receptor (uPAR), PLAUR (gene 5329); experiment: BSK_BE3C_uPAR: BioMAP Diversity Plus: BE3C Assay for Urokinase-type plasminogen activator receptor (uPAR) Biomarker Activity (AID 2283039); settings: primary human bronchial epithelial cells; actives raise or lower the signal
Summary of the method: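 Chemically treated human bronchial epithelial cells (lung primary) are assayed for uPAR by ELISA after 24 h, with data fitted in both directions using DMSO as negative control.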

[5] = read-out: Interleukin-6 (IL6), IL6 (gene 3569); experiment: BSK_CASM3C_IL6: BioMAP Diversity Plus: CASM3C Assay for Interleukin-6 (IL6) Biomarker Activity for (AID 2283040); settings: primary human coronary artery smooth muscle cells; actives raise or lower the signal
[6] = read-out: Tissue plasminogen activator (tPA), PLAT (gene 5327); experiment: BSK_BE3C_tPA: BioMAP Diversity Plus: BE3C Assay for Tissue plasminogen activator (tPA) Biomarker Activity (AID 2283041); settings: primary human bronchial epithelial cells; actives raise or lower the signal
Summary of the method: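 Using human lung primary bronchial epithelial cells, tPA was measured by ELISA 24 h after dosing; data fitted relative to DMSO.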

[7] = read-out: Interleukin-8 (IL8), CXCL8 (gene 3576); experiment: BSK_CASM3C_IL8: BioMAP Diversity Plus: CASM3C Assay for Interleukin-8 (IL8) Biomarker Activity (AID 2283042); settings: primary human coronary artery smooth muscle cells; actives raise or lower the signal;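 note: IL-8 protein level quantified by ELISA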
[8] = read-out: Human Leukocyte Antigen - DR isotype (HLADR), HLA-DRA (gene 3122); experiment: BSK_CASM3C_HLADR: BioMAP Diversity Plus: CASM3C Assay for Human Leukocyte Antigen - DR isotype (HLADR) Biomarker Activity (AID 2283043); settings: primary human coronary artery smooth muscle cells; actives raise or lower the signal;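 note: cell-surface HLA-DR protein level quantified by ELISA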
[9] = read-out: Macrophage colony-stimulating factor (MCSF), CSF1 (gene 1435); experiment: BSK_CASM3C_MCSF: BioMAP Diversity Plus: CASM3C Assay for Macrophage colony-stimulating factor (MCSF) Biomarker Activity (AID 2283044); settings: primary human coronary artery smooth muscle cells; actives raise or lower the signal;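 note: M-CSF protein amount quantified by ELISA after 24 h exposure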
[10] = read-out: Low-density lipoprotein receptor (LDLR), LDLR (gene 3949); experiment: BSK_CASM3C_LDLR: BioMAP Diversity Plus: CASM3C Assay for Low-density lipoprotein receptor (LDLR) Biomarker Activity (AID 2283045); settings: primary human coronary artery smooth muscle cells; actives raise or lower the signal;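 note: LDLR protein level on the cell surface quantified by ELISA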
[11] = read-out: Monocyte Chemoattractant Protein-1 (MCP1), CCL2 (gene 6347); experiment: BSK_CASM3C_MCP1: BioMAP Diversity Plus: CASM3C Assay for Monocyte Chemoattractant Protein-1 (MCP1) Biomarker Activity (AID 2283046); settings: primary human coronary artery smooth muscle cells; actives raise or lower the signal;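 note: MCP-1 level quantified by ELISA 24 h after dosing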
[12] = BSK_CASM3C_Proliferation: Cell Proliferation Assessment in the BioMAP Diversity Plus: CASM3C Assay (AID 2283047); settings: primary human coronary artery smooth muscle cells;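 note: sulforhodamine B total protein stain as relative cell number at 560 nm; sub-confluent cells exposed 48 h before staining; fitted both ways against DMSO so gain or loss of cell number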
[13] = read-out: Monokine induced gamma interferon (MIG), CXCL9 (gene 4283); experiment: BSK_CASM3C_MIG: BioMAP Diversity Plus: CASM3C Assay for Monokine induced gamma interferon (MIG) Biomarker Activity (AID 2283048); settings: primary human coronary artery smooth muscle cells; actives raise or lower the signal;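 note: MIG protein level measured by ELISA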
[14] = read-out: serum amyloid A (SAA), SAA1 (gene 6288); experiment: BSK_CASM3C_SAA: BioMAP Diversity Plus: CASM3C Assay for serum amyloid A (SAA) Biomarker Activity (AID 2283049); settings: primary human coronary artery smooth muscle cells; actives raise or lower the signal;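 note: SAA protein level quantified by ELISA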
[15] = BSK_CASM3C_SRB: Viability Assessment in the BioMAP Diversity Plus: CASM3C Assay (AID 2283050); settings: primary human coronary artery smooth muscle cells;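 note: total protein by SRB staining as cytotoxicity measure in parallel cultures; cells exposed to compound for 24 h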
[16] = read-out: Thrombomodulin, THBD (gene 7056); experiment: BSK_CASM3C_Thrombomodulin: BioMAP Diversity Plus: CASM3C Assay for Thrombomodulin Biomarker Activity (AID 2283051); settings: primary human coronary artery smooth muscle cells; actives raise or lower the signal;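 note: thrombomodulin protein level measured by ELISA 24 h after dosing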
[17] = read-out: Tissue Factor, F3 (gene 2152); experiment: BSK_CASM3C_TissueFactor: BioMAP Diversity Plus: CASM3C Assay for Tissue Factor Biomarker Activity (AID 2283052); settings: primary human coronary artery smooth muscle cells; actives raise or lower the signal;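 note: cell surface tissue factor protein level read by ELISA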
[18] = read-out: Interferon-gamma inducible Protein 10 (IP10), CXCL10 (gene 3627); experiment: BSK_hDFCGF_IP10: BioMAP Diversity Plus: hDFCGF Assay for Interferon-gamma inducible Protein 10 (IP10) Biomarker Activity (AID 2283053); settings: primary human foreskin fibroblasts; actives raise or lower the signal
Summary of the method: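 Chemical-treated human skin fibroblasts (primary) were sampled at 24 h for IP-10 by ELISA. Both increases and decreases relative to DMSO were scored.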

[19] = read-out: Urokinase-type plasminogen activator receptor (uPAR), PLAUR (gene 5329); experiment: BSK_CASM3C_uPAR: BioMAP Diversity Plus: CASM3C Assay for Urokinase-type plasminogen activator receptor (uPAR) Biomarker Activity (AID 2283054); settings: primary human coronary artery smooth muscle cells; actives raise or lower the signal;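 note: cell-surface uPAR protein level quantified by ELISA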
[20] = read-out: Vascular cell adhesion molecule 1 (VCAM1), VCAM1 (gene 7412); experiment: BSK_CASM3C_VCAM1: BioMAP Diversity Plus: CASM3C Assay for Vascular cell adhesion molecule 1 (VCAM1) Biomarker Activity (AID 2283055); settings: primary human coronary artery smooth muscle cells; actives raise or lower the signal;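 note: VCAM-1 protein level quantified by ELISA on the cells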

Measured: AC50

O=C1CCCO1
inactive: all assays above

CC(O)CCO (stereo unspecified)
inactive: all assays above

Cc1cc(N=Nc2ccccc2C)ccc1N
active: [2] 12 µM | [12] 23.6 µM | [16] 10.7 µM | [18] 29.9 µM
inactive: all other assays above

ClC1=C(Cl)[C@]2(Cl)[C@H]3[C@H]([C@@H]4C=C[C@H]3C4)[C@@]1(Cl)C2(Cl)Cl
inactive: [1] | [3] | [4] | [5] | [6] | [16] | [17]
active: [2] 34 µM | [7] 37.4 µM | [8] 34 µM | [9] 29 µM | [10] 32.6 µM | [11] 34 µM | [12] 34.3 µM | [13] 31.6 µM | [14] 31.7 µM | [15] 31.3 µM | [18] 19.3 µM | [19] 32 µM | [20] 38.9 µM

CCOC(=O)[C@]1(c2ccccc2)Oc2ccccc2[C@@H]1N
active: [8] 31 µM | [10] 23.4 µM | [18] 36.6 µM
inactive: all other assays above

CC(C)(OOC(C)(C)c1ccccc1)c1ccccc1
active: [4] 11.6 µM | [8] 28.8 µM | [12] 30.3 µM | [16] 32.1 µM | [17] 20 µM | [18] 37.9 µM
inactive: all other assays above

N#CC(Br)(Br)C(N)=O
inactive: all assays above

CCN(CC)CCO
inactive: all assays above

OCCOCCO
inactive: all assays above

CCCCCCCCOC(=O)c1ccc(C(=O)OCCCCCCCC)c(C(=O)OCCCCCCCC)c1
inactive: all assays above

CCCCCOC(=O)c1ccccc1C(=O)OCCCCC
active: [16] 15.6 µM
inactive: all other assays above

CCOc1cccc(C2(N3CCN(c4ccccc4)CC3)CCC(C)CC2)c1 (stereo unspecified)
inactive: all assays above

COP(=S)(OC)SCN1C(=O)c2ccccc2C1=O
inactive: all assays above

CCNS(=O)(=O)C(F)(F)C(F)(F)C(F)(F)C(F)(F)C(F)(F)C(F)(F)C(F)(F)C(F)(F)F
inactive: [3] | [4] | [5] | [6] | [7] | [8] | [9] | [10] | [11] | [12] | [13] | [14] | [15] | [16] | [17] | [19]
active: [1] 12 µM | [2] 19.3 µM and 4.88 µM and 4.37 µM | [3] 41.5 µM | [4] 21.2 µM and 30 µM | [6] 13 µM | [7] 17 µM | [8] 8.6 µM | [16] 24.6 µM | [18] 18 µM and 20.9 µM and 19.8 µM | [20] 9.52 µM and 11.7 µM and 5.95 µM

CN(C)c1ccccc1
inactive: all assays above

[As]#[In]
inactive: all assays above

Cn1cc(-c2ccccc2)c(=O)c(-c2cccc(C(F)(F)F)c2)c1
active: [19] 5.18 µM
inactive: all other assays above

Cc1ccc(N)c(N)c1
active: [16] 13.7 µM | [18] 3.97 µM | [20] 8.46 µM
inactive: all other assays above

N#CC(Br)Br
inactive: all assays above

COC(=O)c1ccccc1N
inactive: all assays above

C=CCc1ccc2c(c1)OCO2
inactive: all assays above

CCC(C)c1ccc(O)cc1 (stereo unspecified)
inactive: all assays above

CCN(CC)N=O
inactive: all assays above

CCCCC(CC)COC(=O)c1ccc(C(=O)OCC(CC)CCCC)c(C(=O)OCC(CC)CCCC)c1 (stereo unspecified)
inactive: all assays above

c1ccc(NNc2ccccc2)cc1
active: [16] 15.9 µM
inactive: all other assays above

Cc1ccc(N)cc1
inactive: all assays above

CN(C)[C@@H]1C(=O)C(C(N)=O)=C(O)[C@@]2(O)C(=O)C3=C(O)c4c(O)cccc4[C@@](C)(O)[C@H]3C[C@@H]12
inactive: all assays above
